FLuc inh: Firefly luciferase inhibition profiling of diverse chemical library using quantitative high-throughput screening; Luciferin 4-monooxygenase (Photinus pyralis), P08659; purified P. pyralis luciferase, luminescence, biochemical; Potency, µM (highest dose often 115 µM), actives largely listed as inhibitors; actives 2.5% (n = 76,000); AID 1347043, 2019; active = well fitted curve in the direction sought with a large enough effect; inconclusive = small, poorly fitted or top-dose-only effect, or another doubt; inactive = no such curve, though single readings can be large; an effect the other way counts as inactive or inconclusive; note: % is set by controls: 0 for no effect and ±100 for the full control effect; nearly all actives have a fitted effect of over 65% in size
Target sequence (P08659 whole entry, looked up): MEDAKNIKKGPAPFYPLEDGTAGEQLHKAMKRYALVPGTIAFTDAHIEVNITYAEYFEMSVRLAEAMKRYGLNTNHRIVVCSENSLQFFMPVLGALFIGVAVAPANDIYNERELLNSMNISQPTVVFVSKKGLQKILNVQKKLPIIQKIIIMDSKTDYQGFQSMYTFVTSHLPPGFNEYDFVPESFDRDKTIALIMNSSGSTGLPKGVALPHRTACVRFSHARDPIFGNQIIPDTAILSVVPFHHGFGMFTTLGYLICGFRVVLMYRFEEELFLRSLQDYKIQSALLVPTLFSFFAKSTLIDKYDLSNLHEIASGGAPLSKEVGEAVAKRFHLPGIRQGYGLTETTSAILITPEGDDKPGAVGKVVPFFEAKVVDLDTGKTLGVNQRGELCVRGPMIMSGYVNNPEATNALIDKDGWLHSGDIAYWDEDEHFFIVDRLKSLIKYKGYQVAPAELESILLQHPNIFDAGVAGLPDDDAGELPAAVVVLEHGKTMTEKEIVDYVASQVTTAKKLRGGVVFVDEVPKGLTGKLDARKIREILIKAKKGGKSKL
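Purified P. pyralis luciferase (10nM final) in 50mM Tris acetate pH 7.5, 10mM Mg acetate, 0.01% Tween-20, 0.05% BSA with 10uM D-luciferin and 10uM ATP. Compounds titrated qHTS. Luminescence imaged on CCD.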
HEK cytotox: Cytotoxic Profiling in HEK 293 Cell Line of Diverse Libraries Using Quantitative High-Throughput Screening; HEK 293 viability, ATP luminescence (CellTiter-Glo), 48-72 h; Potency, µM (top dose mostly 115 µM), inactives show top-dose activity change, negative = cytotoxicity, most hits filed as inhibitors; actives 6.6% (n = 94,000); AID 1345083, 2018; active = well fitted curve in the direction sought with a large enough effect; inconclusive = small, poorly fitted or top-dose-only effect, or another doubt; inactive = no such curve, though single readings can be large; an effect the other way counts as inactive or inconclusive; note: % is set by controls: 0 for no effect and ±100 for the full control effect; nearly all actives have a fitted effect of over 60% in size
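HEK 293 seeded at 250 cells/well receive compound via pintool. After 48 or 72 hr at 37 degree Celsius, 5% CO2 and 95% humidity, CellTiter-Glo is dispensed and luminescence read following 10 min at room temperature.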
3T3 cytotox: Cytotoxic Profiling in NIH 3T3 Cell Line of Diverse Libraries Using Quantitative High-Throughput Screening; Potency, µM (series often up to 96.7 µM), for the others: at the highest dose activity change, negative = cytotoxicity, usual class: inhibitors; NIH 3T3 viability, CellTiter-Glo ATP luminescence, 48-72 h; AID 1345082, 2018; actives 4.3% (n = 94,000); active = well fitted curve in the direction sought with a large enough effect; inconclusive = small, poorly fitted or top-dose-only effect, or another doubt; inactive = no such curve, though single readings can be large; an effect the other way counts as inactive or inconclusive; note: % is set by controls: 0 for no effect and ±100 for the full control effect; nearly all actives have a fitted effect of over 55% in size
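Luminescent ATP readout (CellTiter-Glo, 10 min RT) after 48 or 72 hr compound exposure of NIH 3T3 cells seeded at 400 cells/well in 1536-well format; quantitative HTS.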
NPR1 antag: Natriuretic polypeptide receptor (hNpr1) antagonism - Primary qHTS. Atrial natriuretic peptide receptor 1 (Homo sapiens), P16066. HEK293 hNpr1 GloSensor cGMP, ANP-stimulated luminescence. Potency, µM (titrated, usually from 46.3 µM), for the others: at the highest dose activity change, negative = inhibition, actives largely listed as inhibitors. actives 1.6% (n = 76,000). AID 1347048, 2019; note: % is set by controls: 0 for no effect and ±100 for the full control effect; nearly all actives have a fitted effect of over 60% in size
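Compound pre-incubated 30 min at room temperature on GloSensor-loaded HEK293 cells stably carrying hNpr1 and the pGS-40F cGMP biosensor. Stimulation uses hNppA at 0.1 nM final; luminescence is taken at baseline and 20 min post-agonist.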
Npr1 antag conf: Natriuretic polypeptide receptor (hNpr1) antagonism - Confirmation. Potency, µM (highest dose often 57.6 µM), for inactives: top-dose activity change, negative = inhibition, most hits filed as inhibitors. HEK293 hNpr1 cGMP GloSensor luminescence, ANP-stimulated. actives 76% (n = 1,400). shares compounds with NPR1 antag; note: nearly all actives have a fitted effect of over 70% in size
NPR2 antag: Natriuretic polypeptide receptor (hNpr2) antagonism - Subtype selectivity assay | shares compounds with NPR1 antag | HEK293 hNpr2 GloSensor cGMP luminescence, CNP-stimulated | Potency, µM (doses to about 57.6 µM), inactives show at the top dose activity change, negative = inhibition, usual class: inhibitors | actives 67% (n = 1,400) | AID 1347046, 2019; note: nearly all actives have a fitted effect of over 70% in size
FLuc inh counter: Natriuretic polypeptide receptor (hNpr1) antagonism - Confirmation firefly luciferase (FLuc) inhibition counterscreen. shares compounds with NPR1 antag. Potency, µM (top dose mostly 57.6 µM), for the others: at the top dose activity change, negative = inhibition, most hits filed as inhibitors. purified FLuc enzyme, luminescence, Km substrate. actives 0.7% (n = 1,400); active = well fitted curve in the direction sought with a large enough effect; inconclusive = small, poorly fitted or top-dose-only effect, or another doubt; inactive = no such curve, though single readings can be large; an effect the other way counts as inactive or inconclusive; note: 0% is about no effect
GloSensor ctrl: Natriuretic polypeptide receptor (hNpr1) antagonism - Counterscreen GloSensor control cell line. shares compounds with NPR1 antag. HEK293 GloSensor cGMP, SNP-stimulated, luminescence. Potency, µM (highest dose often 57.6 µM), without a hit: top-dose activity change, negative = inhibition, actives largely listed as inhibitors. actives 69% (n = 1,400). AID 1347051, 2019; note: % is set by controls: 0 for no effect and ±100 for the full control effect; nearly all actives have a fitted effect of over 70% in size
Active calls of the source: *; i = inactive; u = inconclusive; x = not tested or not shown; [ ] = remark or other dose. Rows were chosen to be rich in hits. Some 11% of all compounds tested hit in one or more screens of this group. Unless noted, calls come from the whole dose curve. Potency is the fitted concentration of half-maximal effect.

SMILES	FLuc inh	HEK cytotox	3T3 cytotox	NPR1 antag	Npr1 antag conf	NPR2 antag	FLuc inh counter	GloSensor ctrl
CCN(CC)C1CCOC2(CCN(C(=O)Nc3cccc(C)c3)CC2)C1 (stereo not drawn)	x	-7%	-10%	x	x	x	x	x
CCCNC(=O)c1cc(-c2ccc(F)cc2)cn1C	i	-24%	-32%	u	-27%	-7%	-1%	-26%
CCCC(=O)N1CCC2(CC1)CC(N(Cc1ccc(F)cc1)C1CC1)CCO2 (stereo not drawn)	i	u	-18%	-25%	-25%	-5%	2%	-26%
Cc1cn2nc(C(=O)N3CCCCC3)cc2c(N(C)Cc2ccccc2)n1	i	u	u	-3%	x	x	x	x
O=C(NC1CCCC1)N1CCN(c2ccc3nnc(-c4ccccc4)n3n2)CC1	x	-14%	u	x	x	x	x	x
CCOC(=O)[C@H]1C[C@]2(CCCCN(CCOC)C2=O)N(C(=O)COc2ccccc2)[C@H]1c1ccco1	x	u	-25%	x	x	x	x	x
COc1ccc(-c2noc(-c3cccn3CC(=O)N(C)c3ccccc3)n2)cc1F	i	7%	i	-1%	x	x	x	x
CC1=C(C(=O)OC(C)C)C(c2ccccc2Cl)N2C(CC(=O)N3CCCC3)=CSC2=N1 (stereo not drawn)	i	u	-14%	13µM*	24µM*	22µM*	-2%	u
O=C(c1ccc(Cl)cc1Cl)N1CCN(c2cc(-c3cccs3)[nH]n2)CC1	i	45µM*	8.9µM*	10µM*	24µM*	19µM*	1%	22µM*
O=C(NC1CCN(c2cc(-c3ccc(F)cc3)[nH]n2)CC1)c1cccc2[nH]ccc12	i	40µM*	40µM*	u	u	u	-12%	-27%
CN(Cc1ccc(F)cc1)C(=O)Cc1ccccn1	i	-4%[172 µM]	1%[138 µM]	10%[70.6 µM]	x	x	x	x
O=C(NCCc1ccccc1)c1cc2n(n1)CC(c1ccc(Cl)cc1)OC2 (stereo not drawn)	i	u	u	u	u	u	-4%	u
COc1ccc(-c2noc(CC3CCN(C(=O)C4CCN(C(=O)c5ccccc5)CC4)CC3)n2)cc1	i	u	u	8.9µM*	19µM*	17µM*	0%	12µM*
Oc1cccc(-c2cc(C[C@@H]3CC[C@H](O)[C@@H](CNC4CCC4)O3)no2)c1	i	-9%[172 µM]	-5%[138 µM]	u	u	-14%[86.2 µM]	-3%[86.2 µM]	-25%[86.2 µM]
CC(C)c1ccc(CC(=O)N2CCCc3ncc(C(=O)Nc4cccc(Cl)c4)cc32)cc1	i	25µM*	u	11µM*	15µM*	17µM*	0%	22µM*
Cc1ccccc1-c1cnc2[nH]cc(CC(=O)NCc3ccccc3)c2c1	i	u	-21%[138 µM]	13µM*	25µM*	25µM*	0%[86.2 µM]	14µM*
N#Cc1cccnc1N1CCC(NC(=O)c2ccc3nccn3c2)CC1	i	u	-63%	11µM*	22µM*	24µM*	2%	19µM*
COc1cccc(NC(=O)c2ccc(-c3nnc4ccc(NC(=O)C5CCC5)cn34)cc2)c1	i	-5%	1%	u	24µM*	u	2%	22µM*
COc1ccc(-c2nnc(C[C@@H]3C[C@@H](C(C)C)[C@H](CNC(=O)c4ccc(F)cc4)C=C3C)o2)cc1	i	u	u	u	u	-25%	-1%	u
Cc1ccccc1-c1cnc2[nH]cc(CC(=O)NC(C)C)c2c1	i	u	u	28µM*	31µM*	31µM*	5%[86.2 µM]	35µM*
CC(C)Cc1cn(CC2CCCN(C(=O)NC3CCCCCC3)C2)nn1 (stereo not drawn)	i	u	u	10µM*	17µM*	17µM*	1%	12µM*
CN(C)C(=O)c1cc(-c2ccccc2C(F)(F)F)nc2c1cnn2C	x	2%	-2%	x	x	x	x	x
Cc1ccccc1-c1cnc2[nH]cc(CC(=O)NC3CCOCC3)c2c1	i	u	u	-17%[70.6 µM]	x	x	x	x
O[C@@H]1CN(CC2CCNCC2)CC[C@H]1c1ccc2ccccc2c1	i	u	u	2%	x	x	x	x
CCCC(=O)Nc1cc(-c2ccncc2)nn1C	x	i	-14%[138 µM]	x	x	x	x	x
SMILES	FLuc inh	HEK cytotox	3T3 cytotox	NPR1 antag	Npr1 antag conf	NPR2 antag	FLuc inh counter	GloSensor ctrl
CN(C)c1ccc(C(=O)N2CCN(c3cc(-c4ccc(Cl)cc4)[nH]n3)CC2)cc1	i	u	u	13µM*	22µM*	22µM*	-8%	22µM*
O=C(NCCCc1ccccc1)C1CCCN1C(=O)c1cccc(-c2cccnc2)c1 (stereo not drawn)	x	-17%	u	x	x	x	x	x
COc1ccccc1Nc1cnc2ccc(-c3cccc(CO)c3)nn12	i	u	u	u	x	x	x	x
Cc1ccc(S(=O)(=O)NC[C@H]2O[C@H](Cc3cc(-c4cccc(O)c4)on3)CC[C@@H]2O)cc1	i	u	u	u	u	u	u	u
COc1cccc(CN2CC3(C2)C(=O)N(Cc2cccc(Cl)c2)C(=O)[C@@H]2C[C@@H](O)CN23)c1	i	-17%	u	1%	x	x	x	x
CC1=C[C@@H](CNC(=O)C2CC2)[C@H](C(C)C)C[C@H]1Cc1nc2ccccc2n1C	i	45µM*	100µM*	25µM*	31µM*	35µM*	3%[86.2 µM]	25µM*
O=C1COc2ccc(-c3ccoc3)nc2CN1Cc1ccccc1	i	u	u	u	u	u	-3%[86.2 µM]	u
